# Values joined by “and” are separate entries in the source; they are usually repeats but may differ in a detail not shown here. Equal values may be shown once. Compounds without any hit were thinned out: in the full panel of roughly 83,000, 20% have a hit.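 Growth was measured after 48 h exposure to one concentration of compound in 96-well plates. Values under 10 count as active.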 Active and inactive are the calls of the source.
# Tested on: MDA-MB-468 breast
# Assay: NCI-60 one-dose screen, 48 h (100 = growth as untreated, 0 = no growth, -100 = all killed)
# Settings: 10 µM unless noted
row,Compound,growth
1,N#CC[C@H](C1CCCC1)n1cc(-c2ncnc3[nH]ccc23)cn1,71.3% (inactive)
2,CCc1ccc(CNc2ccc(N3CCOCC3)c(C(=O)O)c2)cc1,101% (inactive)
3,O=C(CSc1nnc(-c2ccc(NC(=O)c3cccnc3)cc2)o1)Nc1cccc(Br)c1,97.3% (inactive)
4,CC(=O)Cc1ccc(-c2ccccc2)cc1,93.7% (inactive)
5,COc1cccc(NC(=O)[C@H](C(C)C)n2c(=O)[nH]c3ccccc3c2=O)c1,101% (inactive)
6,S=C(NCCNC(=S)[S][Sn]([c]1ccccc1)([c]1ccccc1)[c]1ccccc1)[S][Sn]([c]1ccccc1)([c]1ccccc1)[c]1ccccc1,-97.9% (active)
7,COc1ccc2c(c1)[nH]c(=O)c1c3cc(OC)ccc3cn21,5.66% (active)
8,CN1C=CN(Cc2ccc(-c3ccccn3)nc2)[CH-]1.CN1C=CN(Cc2ccc(-c3ccccn3)nc2)[CH-]1.[Au+3],-19.2% (active)
9,COc1cc2ncnc(-n3ncc4cc(NC(=O)Nc5ccccc5)ccc43)c2cc1OC,-67% (active)
10,Clc1ccc(CNc2ccc3nc(CCC4CCCCC4)[nH]c3c2)cc1,-43.5% (active)
11,CCCCn1c(C)nc2ccc(Nc3nc(Cl)nc4nc[nH]c34)cc21,34.6% (inactive)
12,Cc1cc[c-]cc1.Fc1c[c-]c(-c2ccccn2)c(F)c1.[Pt+2].c1ccc(P(C[PH+](c2ccccc2)c2ccccc2)c2ccccc2)cc1,-2.46% (active)
13,O=C(CCCCCCN1CC(=O)N2[C@H](c3cc(Br)cs3)c3[nH]c4ccccc4c3C[C@H]2C1=O)NO,44.7% (inactive)
14,O=[N+]([O-])c1ccc(S(=O)Cc2ccccc2)c([N+](=O)[O-])c1 (stereo not given),-56% (active) and -64.1% (active)
15,O=C(CC(=O)C(F)(F)C(F)(F)C(F)(F)F)c1cc2ccccc2o1,112% (inactive)
16,NS(=O)(=O)c1cc2c(cc1Cl)NC=NS2(=O)=O,108% (inactive)
17,O=[n+]1ccn([O-])c2ccccc21,86.9% (inactive)
18,CCOC(=O)C1CCN(c2ccc(N3C[C@@H](CNCc4ccc(C(=N)N)cc4)OC3=O)cc2)CC1,100% (inactive)

row,Compound,growth
1,CCCCCN1C(=O)/C(=c2\sc3n(c2=O)C2C(NN=3)N(CC)C(=O)N2CC)c2cccc(C)c21 (stereo not given),34.5% (inactive)
2,C=C1C(=O)O[C@H]2[C@H]1CC/C(COC(=O)/C=C/C(=O)OC/C1=C/CC[C@@]3(C)O[C@H]3[C@H]3OC(=O)C(=C)[C@@H]3CC1)=C\CC[C@@]1(C)O[C@@H]21,-5.97% (active)
3,COc1ccc(-c2csc(NC(=O)CSc3nc(C)c(-c4ccccc4)n3Nc3ccccc3)n2)cc1,91.3% (inactive)
4,C#CC(=O)/C=C/CCCCCCC#CC(=O)CCC(=O)C#CCCCCCC/C=C/C(=O)C#C,-10% (active)
5,Nc1ncc(-c2ccc3ncnc(N4CCc5cc(F)c(Cl)cc54)c3c2)cn1,15.8% (inactive) and -64% (active)
6,Cc1ccc(C2=Nc3c(ccc4c(C)c(C)c(=O)oc34)OC2)cc1,113% (inactive)
7,COc1cc(C2CC(c3ccc(Nc4nc(NCCO)nc(NCCO)n4)cc3)=NN2c2cc(Cl)cc(Cl)c2)cc(OC)c1OC (stereo not given),-9.24% (active)
8,CCN(CC)c1ccc(/C=C/C(=O)c2cccc(NS(C)(=O)=O)c2)cc1,35.4% (inactive)
9,COc1ccc(C2=NN(c3ccc(S(N)(=O)=O)cc3)C(c3ccc(Cl)cc3)C2)c(O)c1 (stereo not given),61.7% (inactive)
10,COc1ccc(C(c2cc(OC)c(OC)c(OC)c2)N2CCN(c3ccccc3)CC2)cc1 (stereo not given),77.2% (inactive)
11,CC12CCC3C(CCC4CC(O)CCC43C)C1C/C(=C/O)C(=O)O2 (stereo not given),108% (inactive)
12,COc1ccc(/C=C/c2nc(Nc3ccc(S(=O)(=O)NC(C)=O)cc3)c3ccccc3n2)cc1,53.2% (inactive)
13,CC1=CC(C)(C)NC(=S)N1c1ccc(S(=O)(=O)O)c2cccc(S(=O)(=O)O)c12,107% (inactive)
14,CNC(=O)c1cc(-n2ccc3cc(NC(=O)Nc4ccc(N5CCN(C)CC5)c(C(F)(F)F)c4)ccc32)ccn1,59.7% (inactive)
15,COc1ccc(-c2nn(-c3cccc(Cl)c3)cc2-c2c(C#N)c(=O)n3[nH]c(-c4ccccc4)nc3c2C#N)cc1,97.6% (inactive)
16,COc1cnc2c(c1)C(=O)c1c-2n(CCCNCCO)c(=O)c2ccncc12,-23.9% (active)
17,O=C1Nc2ccccc2/C1=C/C(=N/c1nnc(-c2ccccc2)s1)c1ccccc1,56% (inactive)
